Measured values as given in PubChem BioAssay AID2685 (National Center for Advancing Translational Sciences (NCATS), 2010).
Screen size: about 320,000 compounds; about 2,100 (0.66%) were called active. Another 53% or so got no clear call; they are omitted. The sample holds actives, similar compounds and a random draw of the others, so the mix is not that of the screen. Calls come from the whole dose curve; as a rule, active = well fitted inhibition curve with a large enough effect in the signal ratio, with a control signal flat (not every such curve was filed as active); inconclusive = small, poorly fitted or top-dose-only effect, or effect the other way, or a change in a side signal; inactive = flat fitted curve, though single readings scatter; the % refers to the signal ratio.

experiment: qHTS Assay for Lipid Storage Modulators in Drosophila S3 Cells; details: BODIPY lipid droplet fluorescence, 18-24 h, cells fed with added oleic acid; cell number change: measured here: cell count max response; series mostly up to 46.1 µM; lipid storage change, negative = inhibition: at the top concentration;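 for cell number change: cells counted by Cell Tracker Red CMTPX staining in the red channel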; for lipid storage change, negative = inhibition: % is set by controls: 0 for no effect and ±100 for the full control effect
Summary of the method: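 Drosophila S3 cells got compounds at several concentrations plus oleic acid (400 uM solution). Laser-scanning cytometry with 488 nm excitation read lipid droplets at 500-530 nm and cells at 575-640 nm. Percent activity was relative to 20 uM Triacsin C.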
Potency is the fitted concentration of half-maximal effect.

Compound | Potency | cell number change | lipid storage change, negative = inhibition | outcome
Cc1ccc(SCC(=O)OCc2csc(CC(=O)Nc3ccccc3C)n2)cc1C |  | -3.61% | 12.3% (inactive) | 
COC(=O)CN(c1cccc(F)c1)S(C)(=O)=O |  |  |  | inactive
CCOC(=O)Cc1csc(SCC(=O)NC(C)C23CC4CC(CC(C4)C2)C3)n1 (centres undefined) | 1.64 µM (active) | 5.41% |  | 
Cc1ccc(/C=C/S(=O)(=O)NCC(=O)OCC(=O)N2CC(=O)Nc3ccccc32)cc1 |  | 5.37% | -12.9% (inactive) | 
CCN1CCN(Cc2ccc(NC(=O)c3ccc(C)c(NC(=O)c4c[nH]c5cc(C(F)(F)F)ccc5c4=O)c3)cc2C(F)(F)F)CC1 | 10.3 µM (active) | -28.9% |  | 
Cc1nc(Cl)sc1C(=O)Nc1ccccc1Cl |  | -11.3% | -5.61% (inactive) | 
CCn1c(=O)c(=O)[nH]c2c(=O)oc3ccc(S(=O)(=O)Nc4ccccc4)cc3c21 | 13 µM (active) | -26.4% |  | 
COc1cc(C(C)=O)ccc1COc1ccc(C(=O)OC(C)C(=O)NC(N)=O)cc1OC (centres undefined) |  | 7.94% | 6.34% (inactive) | 
CCOC(=O)C1CCCN(C(=O)C2CCN(c3nnc(-n4cccc4)s3)CC2)C1 (centres undefined) | 16.4 µM (active) | -17.4% |  | 
O=C(CCSc1nc(-c2ccc3c(c2)OCO3)cc(C(F)(F)F)n1)NCc1ccccc1 |  | -16.9% | -11.3% (inactive) | 
C(C#CCCCCCCCCC[n+]1ccccc1)#CCCCCCCCCC[n+]1ccccc1 | 13 µM (active) | 2.42% |  | 
CCc1ccc(NC(=O)[C@H](Cc2ccccc2)NC(=O)C2CCN(C(=O)[C@@H](N)CC(C)C)CC2)cc1 |  | 18% | -9.52% (inactive) | 
COc1ccccc1N1CCN(C(=O)C(=O)c2cn(CC(=O)N3CCCCCC3)c3ccccc23)CC1 | 11.6 µM (active) | -23.8% |  | 
CC(=O)Nc1ccc(NC(=O)Cn2c(=O)n(-c3ccc(C)cc3)c(=O)c3oc4ccccc4c32)cc1 |  | -4.98% |  | inactive
O=C(CSc1ccc(Cl)cc1)NCc1ccncc1 |  | 8.1% | 2.06% (inactive) | 
Cc1nc([N+](=O)[O-])c(C(=O)OCc2cccc(Br)c2)n1C |  | -13.6% | 7.28% (inactive) | 
CCc1cccc(OCC(=O)Nc2ccccc2N2CCCC2)c1 |  | -24.4% | -9.11% (inactive) | 
COc1ccccc1Oc1nc([N+](=O)[O-])nn1CC(N)=O |  | -6.43% |  | inactive
CCOc1ncccc1C(=O)NCc1ccccc1Cl |  |  | 25.4% (inactive) | 
O=C(Nc1c2c(nn1-c1ccccc1)CS(=O)C2)c1ccc2c(c1)OCO2 (centres undefined) |  | 12.2% | -19.3% (inactive) | 
CCCCNC(=O)C1CCN(S(=O)(=O)c2c(C)noc2/C=C\c2ccc(OC)cc2)CC1 |  | 0.864% | -15.3% [at 9.22 µM] (inactive) | 
COc1ccccc1-c1nn(-c2ccccc2)cc1C(=O)N1CCc2ccccc2C1 | 2.06 µM (active) | -17.2% |  | 
Cc1ccc(S(=O)(=O)Nc2ccc3nc(C)sc3c2)cc1 |  | -22.9% | -16% (inactive) | 

Compound | Potency | cell number change | lipid storage change, negative = inhibition | outcome
Cc1cc(=O)oc2cc(OCc3ccc(C(=O)OCC(=O)N(C)C4CCS(=O)(=O)C4)cc3)ccc12 (centres undefined) |  | -7.42% | -1.78% (inactive) | 
CCOc1ccc(-c2nnn(CC(=O)NCc3cccs3)n2)cc1 |  | -5.47% | 7.4% (inactive) | 
O=C(O)CCCC(=O)Nc1ccccc1C(=O)N1CCCC1 | 4.61 µM (active) | 0.517% |  | 
CCN1CCN(Cc2ccc(OCc3ccccc3)c(OC)c2)CC1 |  | -5.92% |  | inactive
O=C(CC(=O)NN=C1CCCC1)NCCc1ccccc1 |  | 12% | -9.12% (inactive) | 
CN(CCNC(=O)c1cn(C)c2ccc(S(=O)(=O)N3CCCC3)cc2c1=O)CCc1ccccc1 |  |  | 22.9% (inactive) | 
O=C(Cc1ccccc1)NCC(=O)N/N=C/c1cccs1 |  |  | 7.5% (inactive) | 
O=C(CN1CCCc2ccccc21)NC(=O)NCc1ccco1 |  | 15.9% |  | inactive
Cc1cccc(-n2ncc3c(=O)[nH]c(SCC(=O)NCCC4=CCCCC4)nc32)c1 |  | -11% | -10.6% (inactive) | 
COCCNC(=S)Nc1ccc(S(=O)(=O)Nc2ncccn2)cc1 |  |  | 6.38% (inactive) | 
Cc1ccnc(NC(=O)CCC(=O)N(CC(=O)NC(C)(C)C)c2ccc3c(c2)OCCO3)c1 |  | 5.82% | -7.53% (inactive) | 
CN(C)CCOc1ccccc1-c1ccccc1 | 23.1 µM (active) | -29.9% |  | 
Cc1ccc(S(=O)(=O)c2cc3c(=O)n4cc(C)ccc4nc3n(CC3CCCO3)c2=N)cc1 (centres undefined) |  | -5.73% | 10.8% (inactive) | 
Cc1cccc(NC(=O)c2ccc(-c3ccccc3[N+](=O)[O-])o2)c1 |  | 15.3% |  | inactive
CC1=C(C(=O)Nc2ccccc2)C(c2cccs2)NC(=O)N1 (centres undefined) |  | -4.1% | 5.69% (inactive) | 
CN(C(=O)CSc1nc2sc3c(c2c(=O)n1C)CCC3)C1CCS(=O)(=O)C1 (centres undefined) |  | -5.19% |  | inactive
Cc1c(C(=O)n2cnc3ccccc32)cccc1[N+](=O)[O-] |  | 23.4% |  | inactive
COc1ccccc1N1CCN(CC(O)COc2ccc3c(c2)CCC3)CC1 (centres undefined) |  | 1.49% | -12.6% (inactive) | 
O=C(CCN1CCN(CCO)CC1)Nc1ccc(Br)cc1 |  | 0.964% | -8.8% (inactive) | 
CCOC(=O)C1=C(CS(=O)(=O)c2ccccc2)NC(=O)NC1c1cccc(OC)c1 (centres undefined) |  | 15.2% | 8.29% (inactive) | 
COc1ccc([N+](=O)[O-])cc1NC(=O)c1ccccc1N(C)S(C)(=O)=O |  | -12.5% | -5.45% (inactive) | 
CCc1cc2c(=O)c(-c3nc4ccccc4n3C)c(C)oc2c(CN2CCOCC2)c1O |  |  |  | inactive
